Assay [1] has as its target Bile acid receptor (Homo sapiens) (UniProt Q96RI1). Description: NVS_NR_hFXR_Antagonist: NovaScreen (NVS) Nuclear Receptor Binding Assay for human Farnesoid X Receptor Antagonism (FXR) (AID 2283350). In short, it runs like this:
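Antagonist-format time-resolved FRET binding assay with extracted human receptor protein, read 1 hour after compound addition. Compounds first screened at 25 uM in duplicate, then actives tested in concentration series, with loss of signal relative to DMSO.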

The target in assay [2] is Retinoic acid receptor alpha (Homo sapiens) (UniProt P10276). Description: NVS_NR_hRAR_Antagonist: NovaScreen (NVS) Nuclear Receptor Binding Assay for human Retinoic Acid Alpha Receptor Antagonism (RAR) (AID 2283358). In short, it runs like this: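 Read-out: time-resolved FRET binding signal, 2 h post-dose, cell-free extracted protein. Antagonism scored as signal loss versus DMSO negative control. Primary single-concentration screen at 25 uM in duplicate; concentration series for actives.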

The target of assay [3] is rat Mineralocorticoid Receptor (MR), Nr3c2 (gene 25672) (UniProt P22199). Description: NVS_NR_rMR: NovaScreen (NVS) Nuclear Receptor Binding Assay for rat Mineralocorticoid Receptor (MR) (AID 2283355). An outline of the steps:
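Radioligand displacement, scintillation readout; tissue source adrenalectomized rat brain supernatant. Read 24 h post-dose. Screened in duplicate at 25 uM, DMSO negative control, controls on every plate; actives re-run in concentration series.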

The next assay deals with PGR (gene 5241) (UniProt P06401). As to the kind of experiment: NVS_NR_hPR: NovaScreen (NVS) Nuclear Receptor Binding Assay for human Progestron Receptor (PR) (AID 2283360).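 Note: active means loss of bound radioligand signal versus DMSO baseline.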 An outline of the steps: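 Cell-free radioligand binding using receptor protein extracted from T47D cells, read by scintillation counting 18 hours after dosing. Loss of signal relative to DMSO baseline indicates displacement; primary screen single concentration 25 uM in duplicate, actives followed in concentration series.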

Inconclusive results are not listed. Activity calls are given as the source filed them. Rule for the calls: active = hit-call score of the fitted dose curve at least 0.9, where 1 is the maximum; inconclusive = response in the unintended direction; inactive = score below 0.9.

Retinoic acid receptor alpha (Homo sapiens), sequence (P10276 whole entry, looked up): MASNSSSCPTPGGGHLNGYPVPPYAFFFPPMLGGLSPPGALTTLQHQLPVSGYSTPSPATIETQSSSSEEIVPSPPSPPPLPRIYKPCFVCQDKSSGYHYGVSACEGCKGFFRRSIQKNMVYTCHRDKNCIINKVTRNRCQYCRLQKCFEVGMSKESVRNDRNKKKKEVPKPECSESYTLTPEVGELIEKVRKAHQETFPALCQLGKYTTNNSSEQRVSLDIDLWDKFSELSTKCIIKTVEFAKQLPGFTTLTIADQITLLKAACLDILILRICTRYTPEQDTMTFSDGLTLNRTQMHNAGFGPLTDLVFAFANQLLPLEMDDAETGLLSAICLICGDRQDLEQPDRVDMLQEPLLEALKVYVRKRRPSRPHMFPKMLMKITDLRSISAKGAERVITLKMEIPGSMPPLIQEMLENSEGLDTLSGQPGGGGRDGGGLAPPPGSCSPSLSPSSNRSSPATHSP
Bile acid receptor (Homo sapiens), sequence (Q96RI1 whole entry, looked up): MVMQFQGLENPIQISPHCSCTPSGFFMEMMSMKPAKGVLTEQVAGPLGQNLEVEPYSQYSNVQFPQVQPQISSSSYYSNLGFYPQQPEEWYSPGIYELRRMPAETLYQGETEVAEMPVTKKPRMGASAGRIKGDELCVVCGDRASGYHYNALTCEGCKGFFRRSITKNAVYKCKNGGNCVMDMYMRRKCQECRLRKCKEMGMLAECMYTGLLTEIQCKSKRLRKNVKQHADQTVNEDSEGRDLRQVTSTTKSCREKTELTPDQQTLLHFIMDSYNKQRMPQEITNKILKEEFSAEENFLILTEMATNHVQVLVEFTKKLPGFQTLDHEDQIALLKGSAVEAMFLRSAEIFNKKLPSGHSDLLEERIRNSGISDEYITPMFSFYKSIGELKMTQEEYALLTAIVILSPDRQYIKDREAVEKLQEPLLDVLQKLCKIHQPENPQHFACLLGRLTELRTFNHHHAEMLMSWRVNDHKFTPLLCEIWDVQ
PGR (gene 5241), sequence (P06401 whole entry, looked up): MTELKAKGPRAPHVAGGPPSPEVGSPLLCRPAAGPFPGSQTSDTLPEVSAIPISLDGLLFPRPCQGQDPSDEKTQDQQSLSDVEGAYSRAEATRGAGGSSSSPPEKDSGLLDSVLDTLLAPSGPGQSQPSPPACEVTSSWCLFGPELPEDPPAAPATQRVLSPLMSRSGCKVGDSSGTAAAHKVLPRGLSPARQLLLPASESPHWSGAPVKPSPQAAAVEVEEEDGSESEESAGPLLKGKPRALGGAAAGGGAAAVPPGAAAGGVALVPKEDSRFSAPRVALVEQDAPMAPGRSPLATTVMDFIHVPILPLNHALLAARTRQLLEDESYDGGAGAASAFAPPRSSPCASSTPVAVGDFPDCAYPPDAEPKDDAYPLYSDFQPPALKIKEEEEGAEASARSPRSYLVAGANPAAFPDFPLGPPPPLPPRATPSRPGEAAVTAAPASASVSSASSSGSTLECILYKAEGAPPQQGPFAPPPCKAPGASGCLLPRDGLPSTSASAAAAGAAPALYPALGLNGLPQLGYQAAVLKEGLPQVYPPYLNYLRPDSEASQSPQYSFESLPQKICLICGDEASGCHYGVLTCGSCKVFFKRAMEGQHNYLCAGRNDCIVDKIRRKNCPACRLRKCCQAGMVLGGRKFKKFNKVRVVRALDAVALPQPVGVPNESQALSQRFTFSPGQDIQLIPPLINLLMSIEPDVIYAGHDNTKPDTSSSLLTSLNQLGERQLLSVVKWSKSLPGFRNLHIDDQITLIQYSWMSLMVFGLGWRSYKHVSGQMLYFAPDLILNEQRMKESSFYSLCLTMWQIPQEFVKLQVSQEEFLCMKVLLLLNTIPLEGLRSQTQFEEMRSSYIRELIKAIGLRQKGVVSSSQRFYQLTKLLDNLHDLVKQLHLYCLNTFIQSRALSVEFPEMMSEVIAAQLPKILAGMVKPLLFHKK
rat Mineralocorticoid Receptor (MR), Nr3c2 (gene 25672), sequence (P22199 whole entry, looked up): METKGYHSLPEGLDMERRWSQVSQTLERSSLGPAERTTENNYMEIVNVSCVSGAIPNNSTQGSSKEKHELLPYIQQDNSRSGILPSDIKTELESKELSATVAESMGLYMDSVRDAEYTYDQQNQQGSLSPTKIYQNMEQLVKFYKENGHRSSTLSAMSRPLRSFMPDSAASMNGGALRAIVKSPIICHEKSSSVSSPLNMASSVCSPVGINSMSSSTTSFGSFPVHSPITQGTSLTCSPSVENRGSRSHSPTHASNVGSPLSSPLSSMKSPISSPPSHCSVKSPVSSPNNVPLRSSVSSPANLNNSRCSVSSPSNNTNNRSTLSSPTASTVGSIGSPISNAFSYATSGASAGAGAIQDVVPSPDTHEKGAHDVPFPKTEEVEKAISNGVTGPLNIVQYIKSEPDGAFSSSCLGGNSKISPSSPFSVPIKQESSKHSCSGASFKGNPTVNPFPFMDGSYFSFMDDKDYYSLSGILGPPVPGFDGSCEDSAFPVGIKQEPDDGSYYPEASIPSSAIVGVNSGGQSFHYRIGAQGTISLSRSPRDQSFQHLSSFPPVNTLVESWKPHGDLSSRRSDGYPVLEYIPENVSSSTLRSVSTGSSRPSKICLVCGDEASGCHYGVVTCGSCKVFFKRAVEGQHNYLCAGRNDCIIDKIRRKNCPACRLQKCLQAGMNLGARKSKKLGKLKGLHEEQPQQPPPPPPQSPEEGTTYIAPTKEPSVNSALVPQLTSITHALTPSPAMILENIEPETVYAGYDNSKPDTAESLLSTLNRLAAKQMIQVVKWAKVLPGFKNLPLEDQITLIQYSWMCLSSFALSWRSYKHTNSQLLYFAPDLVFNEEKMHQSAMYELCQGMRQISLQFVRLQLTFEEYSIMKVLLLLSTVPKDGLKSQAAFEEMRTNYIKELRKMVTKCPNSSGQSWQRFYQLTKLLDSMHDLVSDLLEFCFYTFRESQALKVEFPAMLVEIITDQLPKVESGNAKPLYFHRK

For the compound `[Cl-].[Cl-].[Hg+2]`, in assay [1], the compound was classed as inactive. For the compound `CCNS(=O)(=O)C(F)(F)C(F)(F)C(F)(F)C(F)(F)C(F)(F)C(F)(F)C(F)(F)C(F)(F)F`, the result in assay [1] and in assay [2] was inactive. Take `CCC[CH2][Sn]([Cl])([CH2]CCC)[CH2]CCC`: the call in assay [3] was inactive. Also, the AC50 – broadly, the concentration at which the activity in the assay is half-maximal – with PGR (gene 5241) is 2.92 µM (active).

Regarding `CCN(CC)N=O`, the result in assay [2] was inactive.

(Values after PubChem BioAssay (EPA / NIEHS).)
